The full list was thinned out, with hits kept by preference.
HIV RNase H inh-1: HIV-1 RT RNase H inhibitors, primary screen, biochemical, fluorescence | Gag-Pol polyprotein (Human immunodeficiency virus type 1 group M subtype B (isolate … | RT-RNase H RNA/DNA duplex cleavage | inhibition, % at 10 µM | 1.9% of 65,000 active; in the data active = inhibition above about 50%
HIV RNase H inh-2: HIV-1 RT RNase H inhibitors, retest, confirmation, biochemical | shares compounds with HIV RNase H inh-1 | Recombinant RT RNase H, fluorescent RNA/DNA duplex cleavage | inhibition, % at 10 µM | 39% of 1,000 active | AID 651, 2007; in the data active = inhibition above about 48%; inconclusive = no clear call, values can overlap the other calls
Starred values were filed as active, the others as inactive; ? = inconclusive.

SMILES	HIV RNase H inh-1	others
O=C1C=Cc2ccccc2C1=O	95*	HIV RNase H inh-2=67*
CCCCNC(=O)Oc1cccc(N2CCCC2=O)c1	-1
CCc1ccccc1N1CSC2=C(C#N)C(c3ccccc3F)CC(=O)N2C1 (stereo not given)	89*	HIV RNase H inh-2=59*
Cc1ccc(/C=N/c2sc3c(c2C#N)CCCCC3)o1	-5
COc1cc(OC)cc(C(C(=O)NCc2ccccc2)N(Cc2ccco2)C(=O)c2ccno2)c1 (stereo not given)	-6
Cc1cccc(N2C(=O)CC(N(O)c3ccccc3)C2=O)c1 (stereo not given)	2
COc1ccc(OC)c(S(=O)(=O)Nc2ccc(O)c(Sc3ncn[nH]3)c2)c1	94*	HIV RNase H inh-2=60*
O=C(Nc1sccc1C(=O)N1CCOCC1)c1cccnc1	6
Cn1c(NC(=O)c2ccc(Br)o2)cc(=O)n(C)c1=O	-5
COc1cccc(-n2c(C)c(C(C)=O)c(C(C)=O)c2C)c1	-11
O=C1NC(c2ccco2)Nc2sc3c(c21)CCN(Cc1ccccc1)C3 (stereo not given)	-1
O=C(Cn1nc(C(F)(F)F)c2c1CCCC2)NCc1ccco1	1
CNC(=O)c1[nH]cnc1C(=O)Nc1cccc(OC)c1	-3
O=C(Nc1cccnc1)c1c(O)c2c(n(Cc3ccccc3)c1=O)CCCC2	68*	HIV RNase H inh-2=?
CCc1nnc(NC(=O)CSc2nc3c(c(=O)n2CC)SC(C)C3)s1 (stereo not given)	-12
CCOC(=O)N1CCC(N2C(=O)c3ccc(C(=O)NC4CCCCCC4)cc3C2=O)CC1	64*	HIV RNase H inh-2=47
COc1ccc(S(=O)(=O)N(CCN2CCOCC2)Cc2cc(OC)ccc2OC)cc1	-6
COc1cccc(-c2nc(-c3ccc(NC(=O)c4cccnc4)cc3)no2)c1	-1
CCc1nn(C(C)C(=O)NC(C)CCc2ccco2)c(=O)c2cc3occc3n12 (stereo not given)	-5
CCOC(=O)c1sc(C)c2c1NC(C)(c1cccs1)NC2=O (stereo not given)	-7
Cc1ccc(CC2CC(=O)N(c3ccc(Cl)cn3)C2=O)cc1 (stereo not given)	-8
COCC(=O)Nc1sc2c(c1C(=O)OC)CCC(C)C2 (stereo not given)	-28
c1csc(-c2csc3nc(CN4CCOCC4)nc(NCc4ccc5c(c4)OCO5)c23)c1	-42
CS(=O)CSc1nc2c(cc1C#N)CCCC2 (stereo not given)	-6
Cc1ccc2cc3cc(C(=O)N4CCN(C(=O)c5ccco5)CC4)sc3nc2c1	55*	HIV RNase H inh-2=29
SMILES	HIV RNase H inh-1	others
COc1ccc(N(CC(=O)NCc2cccs2)S(=O)(=O)c2cccnc2)cc1	1
Cc1cc(C)c2oc(-c3ccc(Cl)c(NC(=O)c4ccc(C#N)cc4F)c3)nc2c1	90*	HIV RNase H inh-2=73*
CCn1c(SCC(=O)Nc2ccc(NC(=O)c3ccco3)c(OC)c2)nc2ccccc2c1=O	21
COc1ccc(C(=O)Nn2c(SCC(=O)NCc3ccco3)nc3ccccc3c2=O)cc1	-1
COc1cccc(-c2n[nH]c(=S)n2Cc2ccco2)c1OC	27
CN1CCN(C2=C(Cl)C(=O)N(c3ccc(Cl)cc3)C2=O)CC1	82*	HIV RNase H inh-2=40
S=c1[nH]nc(-c2ccco2)n1C1CCCCC1	3
O=C(Cn1cnc2c(nnn2Cc2ccc(F)cc2)c1=O)NCc1ccco1	1
O=C1C2C(C(=O)N1Cc1cccnc1)C1C=CC2C12CC2 (stereo not given)	-4
CC(=O)N1CCN(c2ccc(NCc3ccc(C)cc3)cc2)CC1	0
CCCCn1c2c(c3ccccc31)CCc1nonc1-2	-43
Cc1ccc(C2C(C#N)=C(N)Oc3cc4c(cc32)OCO4)cc1 (stereo not given)	-18
CCOc1ccccc1NC(=O)N1CCC(NC(=O)c2cccc(C)c2)CC1	77*	HIV RNase H inh-2=13
O=C(Nc1nc(-c2ccco2)c(-c2ccco2)s1)C1CC(=O)N(c2ccc3c(c2)OCCO3)C1 (stereo not given)	74*	HIV RNase H inh-2=0
O=C(NCCc1ccccc1)c1ccccc1NS(=O)(=O)N1CCCC1	3
CC(=O)N1CCc2cc(S(=O)(=O)NC(CC(C)C)C(=O)Nc3cc(C(=O)O)ccc3C)ccc21 (stereo not given)	61*	HIV RNase H inh-2=22
COC(=O)CCN(C(=O)C1C2CC3CC(C2)CC1C3)c1ccccn1 (stereo not given)	-4
O=C(CN1CCC(NC(=O)Nc2ccccc2-c2ccccc2)CC1)NCc1ccco1	38
CCCOc1ccc2oc(=O)c3c(c2c1)CCCN3C(=O)CN(C)Cc1ccccc1	-4
CCOC(=O)COn1c(=O)c(=O)n(O)c2ccccc21	-8
CCCCSc1nnc2n(CCc3ccccc3)c(=O)c3c4c(sc3n12)COC(C)(C)C4	8
O=C(NCc1ccccn1)c1c(O)c2cccc3c2n(c1=O)CC3	4
O=C(c1ccco1)N1CCN(C(=O)c2cc(-c3ccccn3)nc3ccccc23)CC1	0
Cc1cc(C)n(Cc2cc(C)c(Cn3nc(C)cc3C)cc2C)n1	-5

Screening results from PubChem.
